From PubChem BioAssay
Rows were chosen to be rich in hits. Some 5.2% of all compounds tested hit in one or more screens of this group.
CR mimetic SO = caloric restriction mimetics inhibiting age-related superoxide in yeast; S. cerevisiae aged cells, superoxide DHE fluorescence; hits give low values; superoxide response (% of plate mean), % at 10 µM; 0.18% of 330,000 active; AID 2690;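 active means superoxide response under a set limit, about three screen SD below normal, cut at about 65% in these data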;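 further: yeast aged for seven days with compound at 30 °C before DHE staining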
PfM18AAP inh = PfM18AAP enzyme inhibition | recombinant PfM18AAP, H-Glu-NHMec fluorogenic cleavage | inhibition, % at 7.35 µM | 1.2% of 290,000 active | AID 1822;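 active means inhibition above the campaign mean inhibition over all tested compounds plus 3 SD, cut at about 28% in these data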
ALR H2O2 inh = human ALR oxidase inhibition via reduced H2O2. P55789. purified ALR, DTT oxidation, H2O2 HRP-luminol luminescence. inhibition, % (concentration not given with the values). 3.8% of 290,000 active. AID 485317;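 active means mean replicate inhibition above about 79%, with every replicate also reaching it, limit read from the data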
CendR NRP1 mod = alters CendR peptide binding to human NRP-1; FAM-RPARPAR peptide binding to NRP-1, fluorescence polarization; 0.85% of 360,000 active; O14786; inhibition, % at 25 µM;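 active means inhibition or corrected inhibition above about 18%, plus a signal ratio from 0.5 to 1.5, limit read from the data, passing the limit was not always enough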
Target sequence (O14786 whole entry, looked up): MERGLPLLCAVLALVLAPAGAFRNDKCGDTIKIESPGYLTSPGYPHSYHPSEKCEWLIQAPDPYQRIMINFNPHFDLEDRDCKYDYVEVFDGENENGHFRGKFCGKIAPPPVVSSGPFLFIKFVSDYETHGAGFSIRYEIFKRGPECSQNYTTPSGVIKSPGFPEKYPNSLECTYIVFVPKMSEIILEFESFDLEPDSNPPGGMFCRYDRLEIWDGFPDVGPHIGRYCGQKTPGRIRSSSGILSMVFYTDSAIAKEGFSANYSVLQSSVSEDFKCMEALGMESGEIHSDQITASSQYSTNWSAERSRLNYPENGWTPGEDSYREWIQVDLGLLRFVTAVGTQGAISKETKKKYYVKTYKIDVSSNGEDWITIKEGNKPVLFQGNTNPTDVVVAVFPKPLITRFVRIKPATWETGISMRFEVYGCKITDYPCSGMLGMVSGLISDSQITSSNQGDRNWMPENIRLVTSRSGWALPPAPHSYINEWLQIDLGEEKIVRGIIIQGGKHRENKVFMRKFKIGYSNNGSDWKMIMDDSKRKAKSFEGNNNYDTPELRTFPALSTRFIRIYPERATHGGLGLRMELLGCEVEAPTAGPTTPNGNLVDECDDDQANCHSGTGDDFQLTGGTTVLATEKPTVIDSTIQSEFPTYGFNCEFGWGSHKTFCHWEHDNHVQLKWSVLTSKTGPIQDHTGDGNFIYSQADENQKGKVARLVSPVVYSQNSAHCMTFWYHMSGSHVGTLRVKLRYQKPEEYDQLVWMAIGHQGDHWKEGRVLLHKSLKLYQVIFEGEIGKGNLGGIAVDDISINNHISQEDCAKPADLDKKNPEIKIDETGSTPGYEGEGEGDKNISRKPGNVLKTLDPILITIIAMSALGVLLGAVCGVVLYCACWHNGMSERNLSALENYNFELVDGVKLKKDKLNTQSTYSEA
A3G deaminase = blocks human APOBEC3G single-stranded DNA deamination; inhibition, % at 20 µM; 0.28% of 330,000 active; AID 493012; Q9HC16; recombinant A3G, ssDNA deamination FAM/TAMRA fluorescence;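 active means inhibition of at least 40% at 20 µM, with no more than 30% in the related APOBEC3A deaminase screen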
A3A deaminase = blocks human APOBEC3A ssDNA deamination; P31941; recombinant A3A, FAM/TAMRA ssDNA deamination fluorescence; 0.41% of 330,000 active; AID 493011; inhibition, % at 20 µM;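 active means at least 40% inhibition at 20 µM here, with at most 30% in a related deaminase screen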
Of the large screens only hits and unclear results are named; the others gave an inactive call.

CN(CC(=O)NCc1cccs1)S(=O)(=O)c1cccc2cccnc12	ALR H2O2 inh 94.0
O=C(Nc1ccc(N2CCOCC2)cc1)C1CCN(S(=O)(=O)c2ccc3c(c2)OCCO3)CC1	none
Cc1ccc(S(=O)(=O)N2CCN(C(=O)c3n[nH]c4ccccc34)CC2)cc1	none (no result: PfM18AAP inh)
CCOC(=O)/C(C#N)=C/c1cc2ccc(C)cc2nc1Cl	ALR H2O2 inh 96
Cc1ccc(C(=O)C2=C(O)C(=O)N(Cc3cccnc3)C2c2cccc(Oc3ccccc3)c2)o1 (stereo not drawn)	none (no result: ALR H2O2 inh, CendR NRP1 mod)
CC1CCc2cc(F)ccc2N1C(=O)c1cccs1 (stereo not drawn)	none
COc1cccc(OC)c1C(=O)OCc1c(-c2ccccc2)ncc2ccccc12	none (no result: PfM18AAP inh)
CCOC(=O)c1csc(COc2ccc(OC)cc2)n1	CendR NRP1 mod 30.4
O=C(/C=C/c1ccccc1[N+](=O)[O-])NCc1ccncc1	none
O=C(CSc1nc2cc([N+](=O)[O-])ccc2n1-c1ccccc1)NCc1ccc2c(c1)OCO2	PfM18AAP inh 38, ALR H2O2 inh inconclusive
Cc1ccc(S(=O)(=O)N2CCC(C(=O)OCC(=O)N(Cc3ccccc3)C(C)(C)C)CC2)cc1C	none (no result: PfM18AAP inh, ALR H2O2 inh)
COc1cc(NS(=O)(=O)c2ccc(NC(=O)CSC3=NCCS3)cc2)nc(OC)n1	ALR H2O2 inh 99 (no result: CendR NRP1 mod)
O=Cc1cccc(OC(=O)/C=C/c2ccco2)c1	ALR H2O2 inh 98
Nc1cccc(C(=O)NCCNC(=O)c2cccc(N)c2)c1	none
COc1cccc2sc3ccc(NCc4ccc5c(c4)OCO5)cc3c(=O)c12	ALR H2O2 inh 92.3
CCOC(=O)N1CCN(Cc2nc(-c3ccccc3)no2)CC1	none
Cc1cc(-c2nnc(SCC(=O)Nc3nc(-c4ccc(Cl)cc4)cs3)o2)no1	ALR H2O2 inh 99
O=C(NCC(=O)N1CCCCCCC1)c1ccc(Br)o1	none (no result: PfM18AAP inh)
COc1cc(C2N(c3cccc(Cl)c3)C(=O)C3CCCN32)cc(OC)c1OC (stereo not drawn)	none (no result: ALR H2O2 inh)
CCOC(=O)C1(Cc2ccccc2)CCN(Cc2cccn2-c2nccs2)CC1	CendR NRP1 mod 33
Nc1nc(-c2ccc(F)cc2)cs1	none
NC(=O)c1sc2nc(N3CCOCC3)c3c(c2c1N)CCCC3	none
CC1CCCN(C(=O)c2cn(-c3ccccc3)nc2-c2cccnc2)C1 (stereo not drawn)	none (no result: PfM18AAP inh)
COc1cc(/C=N/NC(=O)c2cccc(S(=O)(=O)N3CCCC3)c2)ccc1O	ALR H2O2 inh 99 (no result: PfM18AAP inh)
O=C(CCCSc1nc2ccccc2s1)Nc1nccs1	none (no result: ALR H2O2 inh)
COCCn1nnnc1SCC(=O)NCc1ccc2c(c1)OCO2	ALR H2O2 inh 96
COc1ccc(-c2nc(SC(C)C(=O)NCC3CCCO3)n[nH]2)cc1 (stereo not drawn)	none (no result: PfM18AAP inh)
Cn1nc(C(C)(C)C)cc1C(=O)NCc1cc(F)cc2c1OCOC2	none
CCN(Cc1ccncc1)C(=O)c1cc(COc2ccc(F)cc2F)on1	CendR NRP1 mod 43
Cc1ccc2c(c1)N(C(=O)CCC(=O)Nc1ccccc1Br)CC(C)O2 (stereo not drawn)	none
COc1cc(/C=C/C(=O)c2ccc(F)cc2)cc(OC)c1OC	ALR H2O2 inh 97
CC(C)(C)n1cnc2cc(NCc3cccs3)ccc21	none
CCOC(=O)C1=C(O)/C(=C\c2ccc(OC)c(OC)c2)N=C1C	none (no result: ALR H2O2 inh)
CC(NC1=CC(=O)c2cccnc2C1=O)C(O)c1ccccc1 (stereo not drawn)	CendR NRP1 mod 36 (no result: CR mimetic SO, PfM18AAP inh, ALR H2O2 inh, A3G deaminase, A3A deaminase)
CCCN1CCc2nc(SCC(=O)Nc3ccc(C)c(Cl)c3)[nH]c(=O)c2C1	ALR H2O2 inh 98
C/C(=N\Nc1ccc(C)c(Cl)c1)c1cccnc1	ALR H2O2 inh 99
Cn1ccnc1Sc1cc(Cl)ccc1[N+](=O)[O-]	none
O=c1oc2c(-c3cccc(F)c3)cc(O)cc2s1	CendR NRP1 mod 33
COc1cc(C(=O)/C=C/c2cccnc2)ccc1O	ALR H2O2 inh 100
C=CCOc1c(CNc2ncn[nH]2)cccc1OCC	CendR NRP1 mod 28
CCCC(=O)Nc1nc2ccc(OC)cc2s1	none
Oc1ccc2ccccc2c1C=Nc1ccc(N2CCOCC2)cc1	none (no result: ALR H2O2 inh, CendR NRP1 mod)
COc1ccc(CNC(=O)C(c2ccco2)N(C(=O)c2snc(C(N)=O)c2N)c2cccc(OC)c2)cc1 (stereo not drawn)	none
C/C(=N\NC(=S)NC1CCCCC1)c1c(F)cccc1F	none
Cc1ccccc1NC(=O)CN(C)S(=O)(=O)c1cccc2cccnc12	none
COc1ccc(Cl)cc1C(=O)CSc1nc(N)cc(N)n1	ALR H2O2 inh 94
COc1cccc(/C(O)=C2/C(=O)C(=O)N(c3cc(C)on3)C2c2cccs2)c1 (stereo not drawn)	none
Cc1cc(C(=O)Nc2ccccc2C(=O)O)c(C)o1	none
CC(=O)NC(CC(=O)Nc1ccc(S(=O)(=O)N2CCCCC2)cc1)c1ccccc1 (stereo not drawn)	none
COC(=O)C[C@H]1c2cc(F)cc(F)c2S(=O)(=O)N1C1CCN(Cc2ccccc2)CC1	CendR NRP1 mod 27 (no result: PfM18AAP inh)
Fc1ccc(N2CCN(C(=S)NCc3ccco3)CC2)cc1	none
NC(=O)Cc1ccc(Nc2nnc(-c3ccc(O)cc3)c3ccccc23)cc1	ALR H2O2 inh 99
COc1ccc(C(=O)N(CCc2ccccc2)Cc2cccs2)c(OC)c1	none
CCCCCNC(=O)CSC1=N/C(=C\c2ccc(Cl)c(Cl)c2)C(=O)N1CC	none
COC(=O)c1ccc(-c2sc3nc(N4CCOCC4)c4c(c3c2N)CC(C)(C)OC4)o1	none
N#C/C(=C\c1cccnc1)C(=O)Nc1cccc(Cl)c1	ALR H2O2 inh 88.2
COc1ccc(CN2C(=O)[C@@H]3C(c4ccc(F)cc4)=NO[C@@H]3C2=O)cc1	ALR H2O2 inh 99
CCOC(=O)c1c(C)oc2cc(Br)c(OC(=O)N3CCOCC3)cc12	CendR NRP1 mod 26.0
COc1cc(-c2nnc(SCC(=O)OC3CCCCC3)o2)cc(OC)c1OC	none
CCCc1cc(=O)[nH]c(SCC(=O)Nc2sc3c(c2C#N)CCC(C)C3)n1 (stereo not drawn)	ALR H2O2 inh 89
CC(=O)Nc1cccc(Nc2nc(-c3ccccc3F)nc3ccccc23)c1	ALR H2O2 inh 98.2
Nc1cccc(C(=O)Nc2ccc(N)cc2Cl)c1	ALR H2O2 inh 99
Nc1nc(N2CCN(c3ccc(F)cc3)CC2)n[nH]1	ALR H2O2 inh 98
CCOC(=O)N1CCC(NC(=O)CS(=O)(=O)Cc2nc(-c3ccccc3Cl)oc2C)CC1	none
CCOC(=O)C(=O)Nc1ccccc1C(=O)OC	none
Cc1ccc(-n2c(-c3cnccn3)n[nH]c2=S)cc1	ALR H2O2 inh 88
